This is a sample that favours compounds with a hit; in the whole collection about 7.9% have one here.
HCV inhibitor: HCV inhibition; Huh7.5.1 HCVcc-Cre infection, luciferase reporter, 44 h; Potency, µM (doses to about 41.8 µM), inactives show at the top dose activity change, negative = inhibition, most hits filed as inhibitors; hit rate 3.4% among 340,000; AID 651820; active means well fitted inhibition curve with a large enough effect; inconclusive means small, poorly fitted or top-dose-only effect, or another doubt; inactive means no such curve, though single readings can be large or run the other way; further: potency means the concentration at half of the fitted maximal effect
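Infectious HCV cell culture screen: compound-treated cells (1,000/well, pre-plated 4 h) are infected with HCVcc-Cre at roughly 0.5 moi and grown 44 h. Infection is quantified by luciferase signal after 15 min substrate incubation at room temperature.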
Marburg entry inh: blocks Marburg virus binding to or entry into cells; Marburg virus pseudotyped entry inhibition, cell reporter; Potency, µM (titrated, usually from 37.8 µM), without a hit: at the top dose activity change, negative = inhibition, actives largely listed as inhibitors; hit rate 1.8% among 300,000; calls by dose curve; tested in HEK293 cells; further: potency means the concentration at half of the fitted maximal effect
HCMV inh: human cytomegalovirus inhibition; activity change, negative = inhibition, % at 57.5 µM; AID 1259415; HFF cells, HCMV-luciferase reporter, 72 h; stronger effect = lower value; hit rate 4.5% among 410,000; in the data active means activity change below about -60%; inconclusive means no clear call, values can overlap the other calls; inactive means above about -39%
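Inhibition of viral replication was scored as loss of reporter luminescence in HFFs infected with HCMV-luciferase (MOI 1 PFU/cell) for 72 h; compounds tested at 2 doses, normalized to buffer and Salinomycin controls.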
Lassa entry inh: blocks Lassa virus binding to or entry into cells; Lassa virus pseudotype entry inhibition, cell reporter; Potency, µM (titrated, usually from 37.9 µM), for the others: at the top dose activity change, negative = inhibition, usual class: inhibitors; AID 540256; hit rate 1.2% among 300,000; calls by dose curve; tested in HEK293 cells; further: potency means the concentration at half of the fitted maximal effect; nearly all actives have a fitted effect of over 50% in size
FMDV antiviral: antivirals against foot and mouth disease virus | FMDV antiviral cell-based qHTS | hit rate 1.2% among 410,000 | Potency, µM (series often up to 57.9 µM), inactives show top-dose activity change, negative = inhibition, actives largely listed as inhibitors; calls by dose curve; tested in HEK293T cells; further: read-out not given here; potency means the concentration at half of the fitted maximal effect; nearly all actives have a fitted effect of over 45% in size
Numbers without * were called inactive; [ ] = remark or other dose. On the % scale 0 is the no-effect control and ±100 the full control effect.

`COc1ccc2sc(-c3ccccc3OC)c(-c3ccc(OCCN(C)C)cc3)c2c1` gave HCV inhibitor 10µM*, HCMV inh 4 and FMDV antiviral -4%.
Screening O=S(=O)(Nc1ccc(C(O)(C(F)(F)F)C(F)(F)F)cc1)c1ccc(Cl)c2nonc12 returned FMDV antiviral 35µM*.
`COc1ccc(N/C(C)=C2/C(=O)C(=O)N(CCO)C2c2ccc([N+](=O)[O-])cc2)cc1` (configuration not stated) gave HCV inhibitor -7%, Marburg entry inh 1%, HCMV inh -99*, Lassa entry inh -14% and FMDV antiviral -16%.
Screening Cc1cc(C)cc(OCC(=O)NC(Cc2c[nH]c3ccccc23)C(=O)O)c1 (configuration not stated) returned Marburg entry inh 4%[46.1 µM], HCMV inh 5, Lassa entry inh 3%[46.1 µM] and FMDV antiviral 4%.
Screening CCOC(CNC(=O)CN1C(=O)COc2ccc(S(=O)(=O)N3CCOCC3)cc21)OCC returned HCV inhibitor 14%, HCMV inh active and FMDV antiviral 0%.
For Cc1cc(C)c(OCCCCN(C)Cc2ccccc2)c(C)c1 the results were HCV inhibitor -26%, HCMV inh -61* and FMDV antiviral -24%.
`C=CCSc1nsc(NC(=O)Nc2ccc(F)cc2)n1` gave HCV inhibitor 22µM*, Marburg entry inh inconclusive, HCMV inh -103*, Lassa entry inh inconclusive and FMDV antiviral -28%.
For Nn1c(-c2ccc(F)cc2)nc2ccccc2c1=O the results were HCV inhibitor 8%, HCMV inh -23 and FMDV antiviral -2%.
Screening COc1ccc(-c2cccc([C@H]3[C@@H]4C=CC[C@@H](C)[C@@H]4C(=O)N3Cc3ccccc3)c2)cc1 returned HCV inhibitor inconclusive, HCMV inh -22 and FMDV antiviral inconclusive.
Cc1sc2nc(-c3ccccc3)oc(=O)c2c1C was read as HCV inhibitor 3%, Marburg entry inh inconclusive, HCMV inh -1, Lassa entry inh inconclusive and FMDV antiviral 51%.
`Cc1cc(NC(=O)NC(=O)c2ccccc2NC(=O)C(C)N)ccc1Oc1ncc(Br)cn1` (configuration not stated) gave HCV inhibitor -23%, Marburg entry inh inconclusive, HCMV inh -83*, Lassa entry inh inconclusive and FMDV antiviral 15%.
Screening COc1ccc(-c2c[n+]3c4n2CCCCC4=C(c2ccccc2)C3)cc1 returned HCV inhibitor -27%, HCMV inh -102* and FMDV antiviral 22µM*.
For COc1ccc(Cl)cc1NC(=O)N1CCC(CN2CCCCCC2)CC1 the results were HCMV inh -1, Lassa entry inh -1%[46.1 µM] and FMDV antiviral -16%.
Screening O=C([O-])c1cc(-c2ccccc2)cc(-c2ccccc2)[n+]1CCc1ccc(Cl)cc1 returned HCV inhibitor 1%, HCMV inh -80* and FMDV antiviral 35µM*.
For Cc1noc(C)c1COC(=O)c1cc(=O)[nH]c2ccccc12 the results were HCV inhibitor -1%, Marburg entry inh 24%, HCMV inh inconclusive, Lassa entry inh 14% and FMDV antiviral 0%.
Screening CC1CCN(c2nc(NCc3ccco3)nc(N)c2[N+](=O)[O-])CC1 returned HCV inhibitor inconclusive, Marburg entry inh -19%, HCMV inh -17, Lassa entry inh inconclusive and FMDV antiviral inconclusive.
Screening Cc1ccc(OCC(O)CN2CCC(Cc3ccccc3)CC2)c(C)c1 (configuration not stated) returned HCV inhibitor 11µM*, HCMV inh -77* and FMDV antiviral 4%.
Screening Cc1oc(-c2ccc(Cl)cc2)nc1CSCC(=O)NC1CCN(Cc2ccccc2)CC1 returned HCV inhibitor 4µM*, Marburg entry inh inconclusive, HCMV inh -85*, Lassa entry inh inconclusive and FMDV antiviral inconclusive.
`CCOc1ccc(NC(=O)CN(C)C(=O)C2CCN(c3ncnc4sc(C)c(C)c34)CC2)cc1OCC` gave Marburg entry inh inconclusive, HCMV inh -68*, Lassa entry inh -11% and FMDV antiviral inconclusive.
For Cn1c(CNc2ccccn2)c(C#N)c2ccccc21 the results were HCV inhibitor 11µM*, Marburg entry inh -1%, HCMV inh 14, Lassa entry inh -6% and FMDV antiviral 0%.
For CCCCCNCc1ccc(OCc2ccc(Cl)nc2)c(OC)c1 the results were HCV inhibitor 1%, Marburg entry inh inconclusive, HCMV inh -2, Lassa entry inh -10% and FMDV antiviral -6%.
Screening CC(C)Cn1c(C(C)C)nc([N+](=O)[O-])c1Sc1ccc(Cl)cn1 returned HCV inhibitor inconclusive, Marburg entry inh -29%, HCMV inh -4, Lassa entry inh 3% and FMDV antiviral inconclusive.
`CCCS(=O)(=O)N1CCN(Cc2ccc3c(c2)c2ccccc2n3CC)CC1` gave HCV inhibitor inconclusive, Marburg entry inh 10µM*, HCMV inh 4, Lassa entry inh inconclusive and FMDV antiviral inconclusive.
CCC(=O)Nc1sc2c(c1C(N)=O)CCC2 was read as HCV inhibitor -27%, Marburg entry inh 3%, HCMV inh -22, Lassa entry inh -6% and FMDV antiviral 5%.
Oc1cc(-c2nc3ccccc3s2)cc2c1OCCN(Cc1cccn1-c1ccc(Cl)cn1)C2 was read as FMDV antiviral 26%.
CCOc1ccc(-c2nc(CSCC(=O)NC3CCCc4ccccc43)c(C)o2)cc1 (configuration not stated) was read as HCV inhibitor 18µM*, Marburg entry inh -15%, HCMV inh -24, Lassa entry inh -12% and FMDV antiviral 0%.
Screening Cc1cccc(N2CCN(S(=O)(=O)c3ccc4c(c3)CCCN4C(=O)C3CCC3)CC2)c1C returned HCV inhibitor 14µM*, HCMV inh inconclusive, Lassa entry inh 6.3µM* and FMDV antiviral inconclusive.
For O=C(NCc1ccccc1CN1CCCCC1)c1ccc(Cl)cc1N1CCCC1=O the results were HCV inhibitor 11%, HCMV inh -6 and FMDV antiviral -16%.
`CC(C)c1c(C(=O)N2CCN(CCO)CC2)cnn1-c1nccc(-c2cccs2)n1` gave FMDV antiviral -5%.
`CN(C)S(=O)(=O)c1cccc(NC(=S)N/N=C/c2cc(Br)ccc2O)c1` gave HCV inhibitor -22%, Marburg entry inh 10µM*, HCMV inh -98*, Lassa entry inh inconclusive and FMDV antiviral inconclusive.
`CCOc1ccccc1C(=O)OCC(=O)Nc1cccc(S(=O)(=O)N2CCCC2)c1` gave HCV inhibitor 5%, HCMV inh 0 and FMDV antiviral inconclusive.
Cc1c(-n2c(SCC(C)C)nc3ccccc3c2=O)c(=O)n(-c2ccccc2)n1C was read as HCV inhibitor -3%, Marburg entry inh -28%[46.1 µM], HCMV inh -64*, Lassa entry inh 6% and FMDV antiviral 0%.
`Cc1ccc(C(=O)c2c3ccc([N+](=O)[O-])cc3[n+]([O-])n2CCCC(N)=O)cc1` gave HCV inhibitor 10µM*, HCMV inh -19 and FMDV antiviral 16%.
`CCCC12CN3CC(CCC)(CN(C1)C3c1ccco1)C2=O` (configuration not stated) gave HCV inhibitor -4%, Marburg entry inh -1%[46.1 µM], HCMV inh -18, Lassa entry inh 1% and FMDV antiviral -13%.
